# This excerpt belongs to a sample that is enriched for the strongest signals.
# B1: Cp ZmpB (Clostridium perfringens), Q0TR08 (protein)
# chain: MNKRKIAAIILATMITNLSATTIDVLAQELNTKNNSKVEVSHDDESHQARVSKFDLYNSDKLDAYNQEFQVSRSNIKSINNNGGKYNSSTIDKAIDGNLETHWETGKPNDANFTNEVVVTFNEITNIDRIVYSARRDSARGKGFAKEFEIYASLKDEGDDFNLVSSGEYTESTRDLVEIKFNPTDFKRLKFKFKKADQNWASAAEFMFYKEDKLNEKFNGLFTDSSMNKVSEEFNTLEKLNAFENELKDHPIYDLYKEGLNNARAILTETSENPTKATLGQITYNLNDDYNNQYRMPYKNIKAIKNNGRHYAAQNIEKAIDNDVNTYWETGTLNSSSFNNEVEVEFNDLVTLDRIVYGSRQSDLKGFAEEVYIYASRTSKGDTYKLVATGAHEATKGLVEAKFEPTEFKRVKFKFKKSKQNSATLNELMFYKPDEVYSSIPKLFTDGTMSELSEEFNSLEKINAFKEKAKNHPLYNDFNETIELAESLISNPRKEDVLELEMRGDSISEAKKRKVWNFQDWQITGLSARAGDKITVYVDVAEGDPTPTLLYKQSLTQHGGATSFQLKPGKNEITIPEINYESNGIPKDVIQGGDLFFTNYKSDSQKRAPKVRIEGASKYPVFILGKSDENEVMKELEAYVEKIKAEPKTTPNIFAVSSNKSLEFVQATYALDWYKKNNKTPKYTAEQWDQYIADAMGFWGFDNSKDVNSDFNFRIMPMVKNLSGGAFMNAGNGVIGIRPGNQDAILAANKGWGVAHELGHNFDTGGRTIVEVTNNMMPLFFESKYKTKTRITDQNIWENNTYPKVGLDDYSNNELYNKADSTHLAQLAPLWQLYLYDNTFYGKFERQFRERDFGNKNREDIYKSWVVAASDAMELDLTEFFARHGIRVDDKVKEDLAKYPKPDKKIYYLNDLAMNYKGDGFTENAKVSVSTSGSNGNIKLSFSVDDENKDNILGYEIRRDGKYVGFTSNDSFVDTKSNLDEDGVYVVTPYDRKLNTLNPIEVNALQPTLSVNPVITLALGEEFNEEEYIVAKDIKGNSLSESVKVKSSNVNTSKVGEYEVLYSLEDSKGNEYTKTSKVNVVSRKEYMSDLTPKQSSNGWGTVRKDKSISGGVIGLTRDGDFVDYNKGLGLHSNAEYVYDLEGKDYDYFESYVGVDKAMSSRPASSVIFKVLVDGEEKFNSGVMRSTTPQKYVKVDVKNAKELKLIVNDAGDGDSSDHASFGDAKLATLSSKPIIKGENLAYSMDEKVDLMKGITATDIEDGNITSKVQIKSSDFVEGKSGIFTVVYSVTDSDGLTSECSRTIAVTDKETQLSDLNWKSATIGSGSVRKDRAVSGNQIRLLNEDNSVETFAKGIGTHSYSEIVYNSEGYDIFDTWVGIDRHVADKKVSSVKFKVYVDGELKAETDVMRIDTPKKRLVVDVRNSKEIKLVVDVADNGNNWDHADWADAKFRNLAEYDASELNKAIEEAKKLDLNNYTEESSEALKNAISKGEEALLSKDKETINSALEELNKEMNSLVKVDLNAVINIPDKYLLKSIQNQLNKTGDITLGDMYSLTTLTLSGVEDLTGLENAKNLETLNMDYNEVKDLRPLSKLKKLNTLNAQEQFIAAGELKPSNGKVIGDSKVYNREGKNVAKTIRVVDKNGNTILEQDAKDEFTINTKDLSSGLYGVHVLFEDEGFSGVMFYLFNV
# Experiments:
# Test in all cases: glycan array binding signal (z-score within array); higher = stronger binding
# Settings in all cases: glycan notation: IUPAC condensed, linker removed
# [1] = target: GlcNAc(b1-3)[GlcNAc(b1-6)]GalNAc
# How it was run: (§1)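 Glycan array data came from 3228 arrays in the Consortium for Functional Glycomics database, and only arrays with an available protein sequence were kept. Glycan names were put into IUPAC-condensed notation, and columns mapping to the same glycan were averaged. The binding signal is a within-array Z-score, averaged across arrays of one protein sequence run at different concentrations or buffers and across linkers. A negative Z-score can be read as non-binding.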
# [2] = target: Man(a1-3)[Man(a1-6)]Man(b1-4)GlcNAc(b1-4)GlcNAc
# How it was run: as §1
# [3] = target: Neu5Ac(a2-3)Gal(b1-3)GalNAc(b1-4)Gal(b1-4)Glc
# How it was run: as §1
# [4] = target: Neu5Ac(a2-3)Gal(b1-3)GalNAc(b1-4)[Neu5Ac(a2-3)]Gal(b1-4)Glc
# How it was run: as §1
# [5] = target: Neu5Ac(a2-3)Gal(b1-3)GalNAc6S
# How it was run: as §1
# [6] = target: Neu5Ac(a2-3)Gal(b1-3)GlcNAc(b1-2)[Neu5Ac(a2-3)Gal(b1-3)GlcNAc(b1-4)]Man(a1-6)[Neu5Ac(a2-3)Gal(b1-3)GlcNAc(b1-2)Man(a1-3)]Man(b1-4)GlcNAc(b1-4)GlcNAc
# How it was run: as §1
# [7] = target: Neu5Ac(a2-3)Gal(b1-4)GlcNAc(b1-2)Man
# How it was run: as §1
# [8] = target: Neu5Ac(a2-3)Gal(b1-4)GlcNAc(b1-3)GalNAc
# How it was run: as §1
# [9] = target: Neu5Ac(a2-3)Gal(b1-4)GlcNAc(b1-6)[Gal(b1-3)]GalNAc
# How it was run: as §1
# [10] = target: Neu5Ac(a2-3)Gal(b1-4)[Fuc(a1-3)]GlcNAc
# How it was run: as §1
# [11] = target: Neu5Ac(a2-6)Gal(b1-4)GlcNAc(b1-2)Man(a1-3)Man(b1-4)GlcNAc(b1-4)GlcNAc
# How it was run: as §1
# [12] = target: Neu5Ac(a2-6)Gal(b1-4)GlcNAc(b1-2)Man(a1-3)[GlcNAc(b1-4)][Neu5Ac(a2-6)Gal(b1-4)GlcNAc(b1-2)Man(a1-6)]Man(b1-4)GlcNAc(b1-4)GlcNAc
# How it was run: as §1
# [13] = target: Neu5Ac(a2-6)Gal(b1-4)GlcNAc(b1-2)Man(a1-3)[Man(a1-6)]Man(b1-4)GlcNAc(b1-4)GlcNAc
# How it was run: as §1
# [14] = target: Neu5Ac(a2-6)Gal(b1-4)GlcNAc(b1-3)Gal(b1-4)GlcNAc
# How it was run: as §1
# [15] = target: Neu5Ac9Ac(a2-3)Gal(b1-4)GlcNAc
# How it was run: as §1
# [16] = target: Neu5Gc(a2-3)Gal(b1-3)GlcNAc
# How it was run: as §1
# [17] = target: Neu5Gc(a2-3)Gal(b1-4)[Fuc(a1-3)]GlcNAc
# How it was run: as §1
binder,measurement,setting,value
B1,glycan array binding signal (z-score),[1],-0.207
same,glycan array binding signal (z-score),[2],-0.046
same,glycan array binding signal (z-score),[3],0.164
same,glycan array binding signal (z-score),[4],1.03
same,glycan array binding signal (z-score),[5],-0.457
same,glycan array binding signal (z-score),[6],0.01
same,glycan array binding signal (z-score),[7],0.151
same,glycan array binding signal (z-score),[8],-0.142
same,glycan array binding signal (z-score),[9],1.22
same,glycan array binding signal (z-score),[10],0.096
same,glycan array binding signal (z-score),[11],-0.151
same,glycan array binding signal (z-score),[12],-0.267
same,glycan array binding signal (z-score),[13],-0.365
same,glycan array binding signal (z-score),[14],1.03
same,glycan array binding signal (z-score),[15],1.71
same,glycan array binding signal (z-score),[16],-0.326
same,glycan array binding signal (z-score),[17],2.05

# Reference: the supplement of paper PMC8728848
